Viability and Potency data for 35 compounds are collected here from PubChem BioAssay (NCATS).

The structures appear in SMILES notation. Records with an inconclusive call do not appear. Active and inactive are the calls of the source. The call rests on the fitted dose curve; in most records, active means well fitted inhibition curve with a large enough effect; inconclusive means small, poorly fitted or top-dose-only effect; inactive means no such curve, though single readings can be large or run the other way.
Potency means the concentration at half of the fitted maximal effect.

The test is described as follows: BET inhibitor-based combinations targeting novel dependencies in MECOM-rearranged (r) AML: SET-2 cell line (AID 2202231). Further: nearly all actives have a fitted effect of over 35% in size.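 On Viability: plate controls were DMSO treated cells for no effect and wells without cells for full effect.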 As to conditions: SET-2 AML cells viability, CellTiter-Glo luminescence, 48 h; viability: hits give low values, series mostly up to about 46 µM. The procedure, abridged: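 Cells were plated at 500 per well and exposed to an 11-point dose series of each drug for 48 hr. Viability was measured by CellTiter-Glo luminescence, normalized to DMSO and empty-well controls, and summarized as AUC and per-cell-line Z-AUC.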
(In general: Cellular ATP, detected with luciferase, serves as a proxy for viable cell number.)
A word on the viability: it is a read-out of living cells in per cent, often relative to untreated cells. As for `c1ccc2c(Cc3c[nH]c4ccccc34)c[nH]c2c1`, the viability is 103% (inactive).

For the compound `O=C1CC(c2c[nH]c3ccc(F)cc23)C(=O)N1` (stereo not given), the viability was 111% (inactive).

For the compound `CC(C)(c1ccc(OCC(O)CO)cc1)c1ccc(OCC(O)CCl)cc1` (stereo not given), the viability is 60% (inactive).

As to `O=C(Nc1cccc(C(F)(F)F)c1)c1cccc2cc(Oc3cc(CO)ncn3)ccc12`, the viability was 103% (inactive).

Regarding `Cc1[nH]nc2ncc(C(=O)N3CCC[C@H]3c3ccc(Cl)cc3)cc12`, the viability is 105% (inactive).

With `C#C[C@]1(O)CC[C@H]2[C@@H]3[C@H](C)CC4=C(CCC(=O)C4)[C@H]3CC[C@@]21C`, the viability was 111% (inactive).

`CN(Cc1cnc2nc(N)nc(N)c2n1)c1ccc(C(=O)N[C@@H](CCC(=O)O)C(=O)O)cc1`: the Potency is 37.2 nM (active).

As for `c1ccc(-c2nn3c(c2-c2ccnc4cc(OCCN5CCOCC5)ccc24)CCC3)nc1`, the viability was 81.4% (inactive).

As to `Nc1nc(N)c2nc(-c3cccc(Cl)c3)c(N)nc2n1`, the Potency is 372 nM (active).

With `CC(C)C1CCC(C(=O)N[C@H](Cc2ccccc2)C(=O)O)CC1` (stereo not given in full), the viability is 115% (inactive).

In the case of `CN1CCN(CCCNc2ncc(Cl)c(-c3cc4c(C(=O)NC5CC5)cccc4s3)n2)CC1`, the viability was 80.2% (inactive).

In the case of `NC[C@H]1O[C@H](O[C@H]2[C@H](O)[C@@H](O[C@H]3O[C@H](CO)[C@@H](O)[C@H](N)[C@H]3O)[C@H](N)C[C@@H]2N)[C@H](N)C[C@@H]1O`, the viability was 115% (inactive).

Take `OCCn1cc(-c2ccc3c(c2)CC/C3=N\O)c(-c2ccncc2)n1`: the viability was 102% (inactive).

Take `Nc1nc(F)nc2c1ncn2[C@@H]1O[C@H](COP(=O)(O)O)[C@@H](O)[C@@H]1O`: the Potency is 3720 nM (active).

`CNS(=O)(=O)Nc1nccc(Cc2c(C)c3ccc(Oc4ncccn4)cc3oc2=O)c1F`: the Potency was 3720 nM (active).

Turning to `C[C@@H](C(=O)Nc1ccc(Cl)cc1)C1CCC(c2ccnc3ccc(F)cc23)CC1` (stereo not given in full), the Potency was 16600 nM (active).

`C#Cc1cccc(Nc2ncnc3cc4c(cc23)OCCOCCOCCO4)c1`: the viability was 93.5% (inactive).

As for `O=C(O)CC(C(=O)O)n1c(O)c(C2=c3cc(Br)ccc3=NC2=O)sc1=S` (stereo not given), the viability was 100% (inactive).

Take `COc1cc([C@@H](CC(=O)O)c2ccc(C)c(CN3C[C@@H](C)Oc4ccccc4S3(=O)=O)c2)cc2nnn(C)c12`: the viability was 67.3% (inactive).

In the case of `O=c1[nH]c(=O)n([C@H]2C[C@H](O)[C@@H](CO)O2)cc1F`, the Potency is 296 nM (active).

`CC[C@@H](Oc1cccc(CN(CCCOc2ccc(OC)cc2)c2nc3ccccc3o2)c1)C(=O)O`: the viability is 110% (inactive).

On to `CO[C@@]12[C@H](COC(N)=O)C3=C(C(=O)C(C)=C(N)C3=O)N1C[C@@H]1N[C@@H]12`, for which the viability was 95% (inactive).

Regarding `CN[C@@H](C)C(=O)N[C@@H]1C(=O)N(Cc2c(C)ccc3ccccc23)c2ccc(C#N)cc2N(C(C)=O)[C@H]1C`, the viability is 102% (inactive).

`Cc1nc2ccc(CN(C)c3ccc(C(=O)N[C@@H](CCC(=O)O)C(=O)O)s3)cc2c(=O)[nH]1`: the Potency was 46.8 nM (active).

As to `C#CCN(C)CC1=Cc2ccccc2Oc2ccccc21`, the viability was 106% (inactive).

Turning to `CC(=O)CC(c1ccccc1)c1c(O)c2ccccc2oc1=O` (stereo not given), the viability is 107% (inactive).

For the compound `O=C(Cc1ccccc1)Nc1nnc(CCSCCc2nnc(NC(=O)Cc3ccccc3)s2)s1`, the Potency was 9340 nM (active).

In the case of `O=C(O)c1ccccc1-c1ccc(/C=c2\sc3nc4cc(Br)cnc4n3c2=O)o1`, the viability was 92.3% (inactive).

As to `Clc1ccc(CCC(Cn2ccnc2)Sc2c(Cl)cccc2Cl)cc1` (stereo not given), the viability is 81.3% (inactive).

For `CN[C@@H]1[C@@H](O)[C@@H](O[C@@H]2[C@@H](O)[C@H](O[C@H]3O[C@H](CN)[C@@H](O)[C@H](O)[C@H]3O)[C@@H](N)C[C@H]2NC(=O)C(O)CN)OC[C@]1(C)O` (stereo not given in full), the viability was 116% (inactive).

As to `Cc1cc(C)c(S(=O)(=O)N(CCc2cccc(Br)c2)Cc2ccc(-c3cccc(S(C)(=O)=O)c3)cc2)c(C)c1`, the viability was 117% (inactive).

As for `O=C(/C=C\n1cnc(-c2cc(C(F)(F)F)cc(C(F)(F)F)c2)n1)NNc1ccccn1`, the Potency is 934 nM (active).

For the compound `CNC(=O)[C@H](Cc1c[nH]c2ccccc12)NC(=O)[C@@H](CC(=O)NO)CC(C)C`, the viability was 112% (inactive).

For the compound `COc1ncc(Nc2ncc(C(C)N3CCN(S(C)(=O)=O)CC3)cc2-c2nc(C)nc(N)n2)cc1F` (stereo not given), the viability was 73.4% (inactive).

As for `c1ccc2[nH]c(-c3cscn3)nc2c1`, the viability is 111% (inactive).
